“And” between values parts separate entries of the source, which are not always exact repeats. Equal entries are not always repeated. The campaign covered roughly 5,500 compounds. About 2,000 (36%) were called active. Inconclusive results (about 18%) are left out. Rule as the data show it: active = normalized growth mostly below about 0.91 (no sharp cut-off); inconclusive = no clear call, values can overlap the other calls; inactive = mostly above about 0.92. This is one part of the list.
Assay: chemical genetic growth profiling, strain panel (AID 1159580);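 also: tested at 20 µM; growth read once vehicle control cultures reached saturation at 30 °C; 1 = growth at the plate median or of vehicle wells; lower values mean less growth of the strain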
Settings: growth OD

Measured: normalized growth

C#CCN(C)Cc1ccccc1
inactive: S. cerevisiae deletion strains, locus YJR075W, strain HOC1, hits give low values 0.991 | S. cerevisiae deletion strains, locus YKL009W, strain mrt4, hits give low values 1.02 | S. cerevisiae deletion strains, locus YKL068W, hits give low values 1 | S. cerevisiae deletion strains, locus YKL085W, strain MDH1 (second series), hits give low values 1 | S. cerevisiae deletion strains, locus YKL085W, strain MDH1, hits give low values 1 | S. cerevisiae deletion strains, locus YKL160W, strain elf1, hits give low values 1.01 | S. cerevisiae deletion strains, locus YKL190W, strain CNB1, hits give low values 0.997 | S. cerevisiae deletion strains, locus YKR001C, strain vps1, hits give low values 1.02 | S. cerevisiae deletion strains, locus YKR026C, strain gcn3, hits give low values 1.02 | S. cerevisiae deletion strains, locus YKR091W, strain srl3, hits give low values 1.02 | S. cerevisiae deletion strains, locus YLL001W, strain dnm1, hits give low values 1.02 | S. cerevisiae deletion strains, locus YLL026W, hits give low values 1 | S. cerevisiae deletion strains, locus YLL041C, strain sdh2, hits give low values 0.968 | S. cerevisiae deletion strains, locus YLR027C, strain aat2, hits give low values 0.991 | S. cerevisiae deletion strains, locus YLR039C, strain RIC1, hits give low values 1.02 | S. cerevisiae deletion strains, locus YLR058C, strain SHM2, hits give low values 0.998 | S. cerevisiae deletion strains, locus YLR102C, strain apc9, hits give low values 1.01 | S. cerevisiae deletion strains, locus YLR113W, strain HOG1, hits give low values 1 | S. cerevisiae deletion strains, locus YLR221C, strain rsa3, hits give low values 1.01 | S. cerevisiae deletion strains, locus YLR258W, strain gsy2, hits give low values 1 | S. cerevisiae deletion strains, locus YLR262C, strain YPT6 (second series), hits give low values 1.05 | S. cerevisiae deletion strains, locus YLR262C, strain YPT6, hits give low values 0.997 | S. cerevisiae deletion strains, locus YLR268W, strain sec22, hits give low values 1.06 | S. cerevisiae deletion strains, locus YLR320W, strain mms22, hits give low values 0.99 | S. cerevisiae deletion strains, locus YLR330W, strain CHS5, hits give low values 1 | S. cerevisiae deletion strains, locus YLR342W, strain FKS1 (second series), hits give low values 1.02 | S. cerevisiae deletion strains, locus YLR342W, strain FKS1, hits give low values 1.03 | S. cerevisiae deletion strains, locus YLR357W, strain rsc2, hits give low values 1.05 | S. cerevisiae deletion strains, locus YLR370C, strain arc18, hits give low values 0.987 | S. cerevisiae deletion strains, locus YLR371W, strain rom2, hits give low values 1.02 | S. cerevisiae deletion strains, locus YLR384C, strain iki3, hits give low values 0.996 | S. cerevisiae deletion strains, locus YLR418C, strain cdc73, hits give low values 1.02 | S. cerevisiae deletion strains, locus YML016C, strain PPZ1, hits give low values 1 | S. cerevisiae deletion strains, locus YML032C, strain rad52, hits give low values 1.02 | S. cerevisiae deletion strains, locus YML120C, strain ndi1, hits give low values 0.999 | S. cerevisiae deletion strains, locus YML124C, strain tub3, hits give low values 1.01 | S. cerevisiae deletion strains, locus YMR058W, strain fet3, hits give low values 1.04 | S. cerevisiae deletion strains, locus YMR078C, strain ctf18, hits give low values 1.02 | S. cerevisiae deletion strains, locus YMR125W, strain sto1, hits give low values 1.03 | S. cerevisiae deletion strains, locus YMR129W, hits give low values 0.988 | S. cerevisiae deletion strains, locus YMR205C, strain PFK2, hits give low values 0.98 | S. cerevisiae deletion strains, locus YMR223W, strain ubp8, hits give low values 0.98 | S. cerevisiae deletion strains, locus YMR231W, strain pep5, hits give low values 1.02 | S. cerevisiae deletion strains, locus YMR263W, strain SAP30, hits give low values 0.995 | S. cerevisiae deletion strains, locus YMR307W, strain GAS1, hits give low values 0.994 and 0.99 | S. cerevisiae deletion strains, locus YNL067W, strain RPL9B, hits give low values 0.99 | S. cerevisiae deletion strains, locus YNL071W, strain lat1, hits give low values 1.02 | S. cerevisiae deletion strains, locus YNL128W, strain TEP1, hits give low values 1.01 and 0.994 | S. cerevisiae deletion strains, locus YNL153C, strain GIM3, hits give low values 1.15 | S. cerevisiae deletion strains, locus YNL175C, strain NOP13, hits give low values 1.01 | S. cerevisiae deletion strains, locus YNL183C, strain NPR1, hits give low values 0.944 | S. cerevisiae deletion strains, locus YNL197C, strain WHI3, hits give low values 1.01 | S. cerevisiae deletion strains, locus YNL209W, strain ssb2, hits give low values 1.02 | S. cerevisiae deletion strains, locus YNL224C, strain SQS1, hits give low values 1.04 | S. cerevisiae deletion strains, locus YNL233W, strain BNI4, hits give low values 0.996 | S. cerevisiae deletion strains, locus YNL248C, strain rpa49, hits give low values 1.03 | S. cerevisiae deletion strains, locus YNL250W, strain rad50, hits give low values 1.01 | S. cerevisiae deletion strains, locus YNL271C, strain bni1, hits give low values 1.02 | S. cerevisiae deletion strains, locus YNL298W, strain CLA4, hits give low values 1.03 | S. cerevisiae deletion strains, locus YNL307C, strain MCK1, hits give low values 1.03 | S. cerevisiae deletion strains, locus YNL322C, strain KRE1 (second series), hits give low values 1.03 | S. cerevisiae deletion strains, locus YNR049C, strain mso1, hits give low values 0.961 | S. cerevisiae deletion strains, locus YNR052C, strain pop2, hits give low values 1.03 | S. cerevisiae deletion strains, locus YOL006C, strain TOP1, hits give low values 1 | S. cerevisiae deletion strains, locus YOL012C, strain htz1 0.939 | S. cerevisiae deletion strains, locus YOL147C, strain pex11, hits give low values 1.02 | S. cerevisiae deletion strains, locus YOR001W, strain rrp6, hits give low values 1.01 | S. cerevisiae deletion strains, locus YOR061W, strain CKA2, hits give low values 1 | S. cerevisiae deletion strains, locus YOR069W, strain VPS5, hits give low values 1 | S. cerevisiae deletion strains, locus YOR070C, strain gyp1, hits give low values 1.01 | S. cerevisiae deletion strains, locus YOR080W, strain dia2, hits give low values 1.02 | S. cerevisiae deletion strains, locus YOR083W, strain WHI5 (second series), hits give low values 1.01 | S. cerevisiae deletion strains, locus YOR083W, strain WHI5, hits give low values 1 | S. cerevisiae deletion strains, locus YOR106W, strain vam3, hits give low values 0.996 | S. cerevisiae deletion strains, locus YOR136W, strain idh2, hits give low values 1.01 | S. cerevisiae deletion strains, locus YOR144C, strain elg1, hits give low values 1.01 | S. cerevisiae deletion strains, locus YOR184W, strain ser1, hits give low values 1.01 | S. cerevisiae deletion strains, locus YOR231W, strain MKK1, hits give low values 0.997 | S. cerevisiae deletion strains, locus YOR265W, strain rbl2, hits give low values 1.01 | S. cerevisiae deletion strains, locus YOR270C, strain vph1, hits give low values 1.06 | S. cerevisiae deletion strains, locus YOR290C, strain snf2, hits give low values 0.999 | S. cerevisiae deletion strains, locus YOR316C, strain cot1, hits give low values 1.02 | S. cerevisiae deletion strains, locus YPL051W, strain arl3, hits give low values 1.02 | S. cerevisiae deletion strains, locus YPL078C, strain atp4, hits give low values 1.05 | S. cerevisiae deletion strains, locus YPL106C, strain sse1, hits give low values 1.07 | S. cerevisiae deletion strains, locus YPL240C, strain hsp82, hits give low values 0.979 | S. cerevisiae deletion strains, locus YPL256C, strain CLN2, hits give low values 0.939 | S. cerevisiae deletion strains, locus YPR119W, strain clb2, hits give low values 1.02 | S. cerevisiae deletion strains, locus YPR141C, strain kar3, hits give low values 1 | S. cerevisiae deletion strains, locus YPR163C, strain tif3, hits give low values 1.02 | S. cerevisiae deletion strains, locus YPR167C, strain met16, hits give low values 1.02 | S. cerevisiae deletion strains, strain wtn01, hits give low values 1.02 | S. cerevisiae strains, strain wild type, hits give low values 0.998

From PubChem BioAssay AID1159580 (chemical genetic matrix, 2015)
